Results filed as inconclusive are left out. A number with no mark means an inactive call. Calls of active or inactive are those of the source. The call rests on the fitted dose curve; in most records, active means well fitted inhibition curve with a large enough effect; inconclusive means small, poorly fitted or top-dose-only effect; inactive means flat fitted curve, though single readings scatter.
Tests used:
[1] = tested on: CRL-7250; test: Cytotoxic Profiling of Annotated Libraries Using Quantitative High-Throughput Screening (AID 1296008); settings: Five cell lines viability, CellTiter-Glo ATP luminescence, 48-72 h; max response: stronger effect = lower value; further: nearly all actives have a fitted effect of over 60% in size
Method in brief: (§1)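 Compounds were pin-transferred onto cells and incubated 48 or 72 hr at 37 degree Celsius, 95% humidity. CellTiter-Glo was added, plates sat 10 min at room temperature, then ATP-coupled luminescence was imaged as the viability read-out.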

[2] = tested on: HEK293; test: as above; settings: Five cell lines viability, CellTiter-Glo ATP luminescence, 48-72 h; max response: stronger effect = lower value
Method in brief: as §1
On the % scale 0 is the no-effect control and ±100 the full control effect; potency means the concentration at half of the fitted maximal effect.

Structure (SMILES): CC1CCC2C(C(=O)O)=COC(O[C@@H]3O[C@H](CO)[C@@H](O)[C@H](O)[C@H]3O)C12 (some centres not stated)
- max response [1]: -11.5%
- max response [2]: -3.47%

Structure (SMILES): Cc1c(NC(=O)c2cc(C(N)=O)nc3cc(F)ccc23)c(C(F)(F)F)nn1Cc1ccc(C#N)cc1
- max response [1]: -21.4%
- Potency [2]: 0.0862 µM (active)

Structure (SMILES): CC(=O)O[C@H]1[C@@H](O)[C@H](O[C@H]2[C@@H]3C=CO[C@@H](O[C@H]4O[C@@H](CO)[C@H](O)[C@@H](O)[C@@H]4O)[C@@H]3[C@@]3(CO)O[C@@H]23)O[C@@H](C)[C@@H]1OC(=O)/C=C/c1ccccc1
- max response [1]: -1.67%
- max response [2]: 4.7%

Structure (SMILES): C[C@@H]1O[C@@H](O[C@H]2[C@@H]3C=CO[C@@H](O[C@@H]4O[C@H](CO)[C@@H](O)[C@H](O)[C@H]4O)[C@@H]3[C@@]3(CO)O[C@@H]23)[C@H](OC(=O)/C=C/c2ccccc2)[C@H](O)[C@H]1O
- max response [1]: -0.445%
- max response [2]: -1.51%

Structure (SMILES): CC1(C)CC[C@]2(C(=O)OC3OC(CO)C(O)C(O)C3O)CC[C@]3(C)C(=CCC4[C@@]5(C)CC[C@H](OC6OC(C(=O)O)C(O)C(OC7OC(CO)C(O)C(O)C7O)C6O)C(C)(C)C5CC[C@]43C)C2C1 (some centres not stated)
- max response [1]: 1.42%
- max response [2]: 1.3%

Structure (SMILES): COc1ccc(CCO[C@@H]2CCCC[C@H]2N2CC[C@@H](O)C2)cc1OC
- max response [1]: -6.87%
- max response [2]: 2.72%

Structure (SMILES): C=C1C[C@]23C[C@H]1CC[C@H]2[C@]1(C)CCC[C@@](C)(C(=O)O)[C@H]1[C@@H]3C(=O)O
- outcome [1]: inactive
- max response [2]: -6%

Structure (SMILES): C[C@@H]1O[C@@H](OC[C@H]2O[C@@H](Oc3cc(O)cc4c3C(=O)C(O)(Cc3ccc(O)cc3)O4)[C@H](O)[C@@H](O)[C@@H]2O)[C@H](O)[C@H](O)[C@H]1O (some centres not stated)
- max response [1]: 3.09%
- max response [2]: 1.44%

Structure (SMILES): O=C(NCc1cccc(O)c1)c1cc2cc(F)ccc2[nH]1
- max response [1]: 3.57%
- max response [2]: -13.7%

Structure (SMILES): C=C1CCC2C(C)(C(=O)OC)CCCC2(C)C1CCC(C)CC(=O)O (configuration not stated)
- outcome [1]: inactive
- max response [2]: -9.98%

Structure (SMILES): CC(=O)O[C@H]1CC(C)(C)CC2[C@@]13[C@H](O)C[C@]1(C)[C@@]2(CCC2[C@@]4(C)CC[C@H](O[C@@H]5OC[C@H](O[C@@H]6O[C@H](CO)[C@@H](O)[C@H](O)[C@H]6O[C@@H]6OC[C@@H](O)[C@H](O)[C@H]6O)[C@H](O)[C@H]5O[C@@H]5O[C@H](CO)[C@@H](O)[C@H](O)[C@H]5O)C(C)(C)C4CC[C@]21C)O[C@@H]3O (some centres not stated)
- Potency [1]: 2.46 µM (active)
- Potency [2]: 1.95 µM (active)

Structure (SMILES): CCCN1CCN(c2ccc(C(=O)NC3(C(=O)NCC#N)CCCCC3)cc2)CC1
- max response [1]: -0.563%
- max response [2]: -5.14%

Structure (SMILES): COc1cc(C(=O)OC[C@H]2O[C@@H](Oc3ccccc3/C=C/C(=O)O)[C@H](O)[C@@H](O)[C@@H]2O)cc(OC)c1OC
- max response [1]: -2.66%
- max response [2]: -0.285%

Structure (SMILES): CO[C@@H](C)Cn1c(=O)n(C)c2cnc3ccc(-c4cncc(C(C)(C)O)c4)cc3c21
- Potency [1]: 0.082 µM (active)
- Potency [2]: 0.231 µM (active)

Structure (SMILES): CN[C@H](C(=O)N[C@H](C(=O)N(C)[C@H](/C=C(\C)C(=O)O)C(C)C)C(C)(C)C)C(C)(C)c1ccccc1
- Potency [1]: 0.0052 µM (active)
- Potency [2]: 0.0073 µM (active)

Structure (SMILES): Cc1cc(Nc2cc(N3CCN(C)CC3)nc(/C=C/c3ccccc3)n2)n[nH]1
- Potency [1]: 5.8 µM (active)
- Potency [2]: 3.66 µM (active)

Structure (SMILES): C=C(CO[C@@H]1O[C@H](CO[C@@H]2OC[C@](O)(CO)[C@H]2O)[C@@H](O)[C@H](O)[C@H]1O)C1Cc2cc(C(C)=O)ccc2O1 (some centres not stated)
- max response [1]: -1.55%
- max response [2]: -4.65%

Structure (SMILES): CC(C)C1=CC2C(CC[C@]2(C)O)[C@](C)(O)CC1 (some centres not stated)
- max response [1]: -11.6%
- max response [2]: -1.9%

Structure (SMILES): C=C1CCC2C(C)(C)C(O)CCC2(C)C1CCC(C)CCOC(C)=O (configuration not stated)
- outcome [1]: inactive
- max response [2]: -19.2%

Structure (SMILES): O=C1CCC=CC1(O)C(=O)OCc1ccccc1O[C@@H]1O[C@H](CO)[C@@H](O)[C@H](O)[C@H]1O (some centres not stated)
- max response [1]: -18.5%
- max response [2]: -24.1%

Structure (SMILES): CC(=O)OC1C[C@]2(C)C(O)CC(C)=C[C@H](OC(=O)c3ccc(O)cc3)C2[C@]1(O)C(C)C (some centres not stated)
- max response [1]: 1.7%
- max response [2]: -3.03%

Structure (SMILES): CC(=O)O[C@]1(C(C)=O)CC[C@H]2[C@@H]3C[C@H](C)C4=CC(=O)C=C[C@]4(C)[C@@]3(F)[C@@H](O)C[C@@]21C
- max response [1]: -19.1%
- max response [2]: -1.51%

Structure (SMILES): CCc1c(C)nc2c(-c3cnn(-c4cc(CO)ccn4)c3)c[nH]n2c1=O
- max response [1]: -0.312%
- outcome [2]: inactive

Structure (SMILES): O=C(Nc1c(-c2cccs2)nc2ccccn12)c1ccc(Cl)cc1
- outcome [1]: inactive
- max response [2]: -117%

Structure (SMILES): CC(C)c1cc2c(c(O)c1O)[C@@]13CCCC(C)(C)[C@@H]1[C@H](OC3=O)C2=O
- max response [1]: 0.881%
- max response [2]: -6.57%

Structure (SMILES): CC1(C)CC[C@]23CO[C@@]4(CCC5[C@@]6(C)CC[C@H](O[C@@H]7OC[C@H](O[C@@H]8O[C@H](CO)[C@@H](O)[C@H](O)[C@H]8O)[C@H](O)[C@H]7O[C@@H]7O[C@H](CO)[C@@H](O[C@@H]8O[C@H](CO)[C@@H](O)[C@H](O)[C@H]8O)[C@H](O)[C@H]7O)[C@@](C)(CO)C6CC[C@@]5(C)[C@]4(C)C[C@H]2OC2OCC(O)C(O)C2O)C3C1 (some centres not stated)
- Potency [1]: 1.55 µM (active)
- Potency [2]: 2.45 µM (active)

Reference: PubChem BioAssay (NCATS)
